In PubChem BioAssay:

Test: S6 kinase pathway phospho-S6 level changes – cell-based, A549, cytoblot, luminescence, serum-stimulated, primary screen (AID 1158);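 also: serum-stimulated A549 lung adenocarcinoma cells; signal is phosphorylated S6 detected by cytoblot immunostaining with HRP secondary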
Conditions: 5 h, higher = more signal

| Structure (SMILES) | z-score |
| --- | --- |
| CCCC[C@H]1OB(O)C[C@H]2C1=C(COc1ccccc1)C[C@H]1C(=O)C=CC(=O)[C@H]12 | -0.0871 |
| COCCOC(=O)N1C(=O)[C@@]2(c3cc(C#CCC(C(=O)OC)C(=O)OC)ccc31)[C@H](C(=O)Nc1nc3ccccc3s1)[C@H]1C(=O)O[C@H](c3ccccc3)[C@H](c3ccccc3)N1[C@@H]2c1ccc(O)cc1 | -0.0525 |
| COC(=O)[C@@]1(Cc2ccc(OC)cc2)[C@H]2c3cc(C(=O)N4CCCC4)n(Cc4ccc(Cl)c(C(F)(F)F)c4)c3C[C@H]2CN1C(=O)c1ccccc1 | 2.85 |
| Cc1ccc(F)cc1S(=O)(=O)N[C@H]1CCN(Cc2ccc(OC(C)C)cc2)C1 | -0.227 |
| COCCOC(=O)N1C(=O)[C@@]2(c3cc(C#CCNC(N)=O)ccc31)[C@H](C(=O)Nc1nc3ccccc3s1)[C@H]1C(=O)O[C@H](c3ccccc3)[C@H](c3ccccc3)N1[C@@H]2c1ccccc1OCCO | 2.18 |
| CCCCC(O)C1C=CC2C(=O)N(c3ccccc3)C(=O)C2N1Nc1ccc([N+](=O)[O-])cc1 (stereo unspecified) | 0.581 |
| CCCN1C(=O)[C@@]2(c3ccc([N+](=O)[O-])cc3)CC(=O)N(CC34CC5CC(CC(C5)C3)C4)[C@@H]2c2ccc(CO)cc21 | -0.574 |
| O=C1C=C(c2ccccc2)C(=O)C2=C1CC([C@H]1Oc3ccccc3S(=O)(=O)N3CCC[C@@H]13)=CC2 | -0.154 |
| O=C1[C@H]2C=C(I)[C@H](C[C@@H]2OCCCCCCO)[C@@]12CO2 | -0.251 |
| N#Cc1ccc(-c2cccc(=O)o2)cc1 | -0.0905 |
| N#Cc1ccc(NN2C(C(O)C3CC=CCC3)C=CC3C(=O)N(c4ccccc4)C(=O)C32)cc1 (stereo unspecified) | -0.723 |
